Among the test systems are HCT-15 colon; HT29 colon; SNB-75 CNS; SNB-19 CNS; U251 CNS; PC-3 prostate; SK-MEL-5 melanoma; UACC-62 melanoma; LOX IMVI melanoma; SK-MEL-28 melanoma; SK-MEL-2 melanoma; EKVX NSCLC; SN12C renal; UO-31 renal; ACHN renal; CAKI-1 renal; A498 renal; CCRF-CEM leukemia; MOLT-4 leukemia; TK-10 renal.
Holding throughout (assay): NCI-60 one-dose screen, 48 h (100 = growth as untreated, 0 = no growth, -100 = all killed)
Holding throughout (conditions): 10 µM unless noted

The text below walks through data of PubChem BioAssay (NCI).

SMILES strings stand for the structures. The panel holds about 83,000 compounds, 20% with a hit somewhere; the sample as a whole holds those more often.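 Assay: single dose, 48 h. Readout: percent growth (0 = no net growth; negative = cell death). Active: <10.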 Values without a mark were called inactive. The source made the active and inactive calls.

For `CCN(CCNc1ccc(C)c2sc3cc(Cl)ccc3c(=O)c12)CC(C)(C)O`, the growth in the test on HCT-15 colon is 17.5%; in the test on HT29 colon, 21.7%; in the test on SNB-75 CNS, 68.5%; with SNB-19 CNS it was 71%; in the test with U251 CNS it was 46.3%; in the test on PC-3 prostate, 81.2%. In addition, the growth with SK-MEL-5 melanoma was 63.4%; with UACC-62 melanoma, -60.1% (active); with LOX IMVI melanoma it was 41.8%; with SK-MEL-28 melanoma it was -33% (active); in the test with SK-MEL-2 melanoma it was 56.6%; in the test on EKVX NSCLC it was 82%. Further, the growth is 71.5% in the test on SN12C renal; 50.5% in the test with UO-31 renal; 69.3% in the test on ACHN renal; 55.8% with CAKI-1 renal; 75.5% in the test with A498 renal; 79.5% in the test with CCRF-CEM leukemia. For the same compound, the growth with MOLT-4 leukemia is 70.5%.
Regarding `Nc1nc(C(=O)N/N=C/c2ccc(F)cc2)nn1-c1ccc(S(N)(=O)=O)cc1`, the growth with HCT-15 colon is 108%; in the test on HT29 colon, 98.5%; with SNB-75 CNS, 83.1%; in the test with SNB-19 CNS, 95.2%; in the test with U251 CNS it was 98.4%; in the test with PC-3 prostate, 107%. For the same compound, the growth in the test on SK-MEL-5 melanoma was 107%; in the test with UACC-62 melanoma, 94.4%; with LOX IMVI melanoma it was 94.1%; in the test with SK-MEL-28 melanoma, 107%; in the test with SK-MEL-2 melanoma, 104%; in the test on EKVX NSCLC, 101%. Moreover, the growth with UO-31 renal was 81.4%; with TK-10 renal it was 99.4%; in the test with ACHN renal it was 99.2%; with CAKI-1 renal, 90.4%; in the test with A498 renal, 100%; with CCRF-CEM leukemia, 112%. The growth in the test with MOLT-4 leukemia was 111%.
As for `O=C(CCCCCCCC(=O)N1CCCCC1)N1CCCCC1`, the growth in the test with HCT-15 colon was 96.8%; in the test on HT29 colon, 106%; in the test with SNB-75 CNS, 78.8%; in the test on SNB-19 CNS it was 105%; with U251 CNS, 102%; in the test on PC-3 prostate it was 95.3%. For the same compound, the growth was 97.1% in the test with SK-MEL-5 melanoma; 91% in the test with UACC-62 melanoma; 88.1% in the test on LOX IMVI melanoma; 102% in the test on SK-MEL-28 melanoma; 103% with SK-MEL-2 melanoma; 100% with EKVX NSCLC. The growth in the test on UO-31 renal is 71.4%; in the test with TK-10 renal it was 97.3%; with ACHN renal it was 97.8%; in the test on CAKI-1 renal, 89.4%; with A498 renal it was 94.2%; in the test with CCRF-CEM leukemia, 116%. Further, the growth in the test with MOLT-4 leukemia was 126%.
In the case of `Cc1cccc(N2C(=O)/C(=C/C(Cl)=C/c3ccc([N+](=O)[O-])cc3)SC2=S)c1C`, the growth in the test with HCT-15 colon is -20.3% (active); in the test on HT29 colon, -7.89% (active); with SNB-75 CNS, -19.1% (active); in the test on SNB-19 CNS, 26.3%; in the test with U251 CNS, 4.72% (active); with PC-3 prostate it was 8.37% (active). In addition, the growth with SK-MEL-5 melanoma was -33.4% (active); in the test with UACC-62 melanoma, 0.485% (active); with LOX IMVI melanoma, -70.4% (active); in the test with SK-MEL-28 melanoma it was 24.2%; with SK-MEL-2 melanoma, 64%; in the test on EKVX NSCLC, -3.56% (active). Moreover, the growth in the test on SN12C renal was -13.4% (active); in the test on UO-31 renal it was -72.6% (active); in the test on TK-10 renal, -9.69% (active); in the test on ACHN renal, -84.1% (active); in the test on CAKI-1 renal, 35.7%; with A498 renal it was 61.1%. Also, in the test with MOLT-4 leukemia, the growth is 5.73% (active).
As to `CC1=C2[C@@H](CC1)[C@]1(C)O[C@@](C3CCNCC3)(C[C@H]1OC(=O)CO)[C@H]2OC(=O)/C=C/c1ccccc1`, the growth is 93.4% in the test on HCT-15 colon; 43.2% in the test with HT29 colon; 68.9% in the test on SNB-75 CNS; 90.6% with SNB-19 CNS; 44.3% with U251 CNS; 66.6% in the test on PC-3 prostate. For the same compound, the growth is 94.8% in the test with SK-MEL-5 melanoma; 93.3% in the test with UACC-62 melanoma; 87.1% with LOX IMVI melanoma; 94.1% in the test on SK-MEL-28 melanoma; 106% with SK-MEL-2 melanoma; 91.8% with EKVX NSCLC. The growth was 53.1% in the test with SN12C renal; 60.1% in the test with UO-31 renal; 47% with ACHN renal; 49.1% in the test on CAKI-1 renal; 9.48% (active) with A498 renal; 78.9% with CCRF-CEM leukemia. Further, the growth in the test with MOLT-4 leukemia is 78.1%.
As for `O=C(Nc1cc(Cl)ccc1O)c1ccccc1Nc1ccnc(C(F)(F)F)c1`, the growth in the test on HCT-15 colon is 14.1%; with HT29 colon it was 38.2%; with SNB-75 CNS it was 55.6%; with SNB-19 CNS, 16.2%; with U251 CNS it was 10.8%; in the test with PC-3 prostate, 7.3% (active). For the same compound, the growth is -43.8% (active) in the test on SK-MEL-5 melanoma; 23.1% in the test on UACC-62 melanoma; 18.8% in the test with LOX IMVI melanoma; 75% in the test on SK-MEL-28 melanoma; 31.8% in the test with SK-MEL-2 melanoma; 75.8% with EKVX NSCLC. Moreover, the growth was 3.5% (active) in the test with SN12C renal; 1.11% (active) in the test on UO-31 renal; 74.5% with TK-10 renal; 7.95% (active) with ACHN renal; 72.1% with CAKI-1 renal; 53.7% with A498 renal. In addition, in the test with MOLT-4 leukemia, the growth is -25% (active).
`C#CCOc1cccc(Nc2ncnc3cc(NC(=O)CCl)ccc23)c1`: the growth in the test on HCT-15 colon was -53.5% (active); in the test on HT29 colon, -78.9% (active); in the test with SNB-75 CNS, -49.9% (active); in the test with SNB-19 CNS, -88% (active); with U251 CNS, -78.9% (active); with PC-3 prostate it was -83.8% (active). The growth was -93.8% (active) in the test with SK-MEL-5 melanoma; -73.9% (active) with UACC-62 melanoma; -67.3% (active) in the test on LOX IMVI melanoma; -30.6% (active) with SK-MEL-28 melanoma; -55.3% (active) in the test on SK-MEL-2 melanoma; -49.1% (active) in the test with EKVX NSCLC. For the same compound, the growth was -83.5% (active) with SN12C renal; -88.7% (active) with UO-31 renal; -84.1% (active) with ACHN renal; -57.7% (active) with CAKI-1 renal; -25.6% (active) with A498 renal; -46.9% (active) in the test on CCRF-CEM leukemia. Besides, in the test on MOLT-4 leukemia, the growth was -35.4% (active).
For `O=C(/C=C/c1cn(-c2ccccc2)nc1-c1ccccc1)CCC(=O)NO`, the growth in the test with HCT-15 colon is 110%; with HT29 colon, 104%; in the test on SNB-75 CNS it was 95.6%; with SNB-19 CNS it was 112%; in the test on U251 CNS, 106%; in the test on PC-3 prostate, 108%. Moreover, the growth was 105% in the test on SK-MEL-5 melanoma; 103% with UACC-62 melanoma; 99.4% with LOX IMVI melanoma; 130% with SK-MEL-28 melanoma; 99% with SK-MEL-2 melanoma; 111% in the test with EKVX NSCLC. Also, the growth in the test with SN12C renal is 102%; with UO-31 renal it was 87.7%; with ACHN renal it was 106%; in the test on CAKI-1 renal, 94.5%; in the test on A498 renal, 105%; in the test with MOLT-4 leukemia, 79.9%.
In the case of `CC[C@@H](C(=O)[C@@H](C)[C@@H](O)[C@H](C)[C@@H]1O[C@@H]([C@@H](CC)C(=O)ONC(=O)c2ccccc2O)CC[C@@H]1C)C1O[C@]2(C=CC(=O)[C@]3(CC[C@@](C)([C@H]4CC[C@](O)(CC)[C@H](C)O4)O3)O2)[C@H](C)C[C@@H]1C` (stereo partly drawn), the growth with HCT-15 colon was 44.5%; with HT29 colon, 33.9%; with SNB-75 CNS, 64.3%; with SNB-19 CNS it was 48.4%; in the test on U251 CNS, 32.1%; in the test on PC-3 prostate, 31.3%. The growth is 11% in the test with SK-MEL-5 melanoma; 63.3% in the test with UACC-62 melanoma; 45.4% in the test on LOX IMVI melanoma; 73.3% in the test with SK-MEL-28 melanoma; 76.9% in the test on SK-MEL-2 melanoma; 45.2% in the test with EKVX NSCLC. The growth in the test with UO-31 renal is 36.9%; in the test with TK-10 renal it was 75.8%; in the test on ACHN renal, 50.2%; with CAKI-1 renal, 39.2%; in the test with A498 renal it was 36.4%; with CCRF-CEM leukemia, 36.6%. Moreover, the growth in the test with MOLT-4 leukemia is 45.1%.
Consider `FC(F)(F)c1[nH]ncc1-c1nc2ccc3[nH]ncc3c2c2c1CCCC2`, for which the growth with HCT-15 colon was 12.7%; in the test with HT29 colon, 6.93% (active); with SNB-75 CNS, 8.42% (active); in the test with SNB-19 CNS, 17.7%; in the test on U251 CNS, 5.69% (active); in the test with PC-3 prostate it was 21%. In addition, the growth in the test on SK-MEL-5 melanoma is -73.7% (active); in the test with UACC-62 melanoma it was 9.03% (active); in the test on LOX IMVI melanoma, -38.2% (active); in the test on SK-MEL-28 melanoma it was 2.24% (active); in the test with SK-MEL-2 melanoma, -18.4% (active); with SN12C renal, 12.5%. In addition, the growth was -26.8% (active) in the test with UO-31 renal; 1.15% (active) in the test with TK-10 renal; 5.04% (active) in the test on ACHN renal; 9.85% (active) in the test on CAKI-1 renal; -60.5% (active) with A498 renal; 6.43% (active) with CCRF-CEM leukemia. In the test with MOLT-4 leukemia, the growth is -30% (active).
In the case of `CCCCNC(=O)c1ccc2c(c1)nc(-c1ccccc1)n2C1CCCCC1`, the growth in the test on HCT-15 colon is 72.5%; with HT29 colon it was 50.3%; with SNB-75 CNS, 114%; in the test on SNB-19 CNS it was 110%; in the test with U251 CNS, 99%; in the test with PC-3 prostate, 90.9%. In addition, the growth in the test on SK-MEL-5 melanoma is 93.7%; in the test with UACC-62 melanoma, 87.3%; in the test with LOX IMVI melanoma it was 92.6%; with SK-MEL-28 melanoma, 106%; in the test with SK-MEL-2 melanoma it was 101%; in the test on EKVX NSCLC it was 88.4%. Besides, the growth in the test with UO-31 renal is 79.1%; in the test with TK-10 renal, 130%; in the test with ACHN renal, 102%; in the test on CAKI-1 renal it was 109%; in the test on A498 renal it was 101%; with CCRF-CEM leukemia, 86.5%. Besides, the growth in the test with MOLT-4 leukemia is 94.6%.
